An excerpt weighted towards active compounds, which were near 19% of everything screened.
TDP1 block: TDP1 (human) enzyme inhibition; recombinant TDP1, AlphaScreen DNA substrate cleavage; AID 485290; hit rate 0.28% among 350,000; Potency, µM (top dose mostly 130 µM), without a hit: top-dose activity change, negative = inhibition, actives largely listed as inhibitors; Q9NUW8; note: potency is the fitted concentration of half-maximal effect; % is set by controls: 0 for no effect and ±100 for the full control effect; nearly all actives have a fitted effect of over 40% in size
Target sequence (Q9NUW8 whole entry, looked up): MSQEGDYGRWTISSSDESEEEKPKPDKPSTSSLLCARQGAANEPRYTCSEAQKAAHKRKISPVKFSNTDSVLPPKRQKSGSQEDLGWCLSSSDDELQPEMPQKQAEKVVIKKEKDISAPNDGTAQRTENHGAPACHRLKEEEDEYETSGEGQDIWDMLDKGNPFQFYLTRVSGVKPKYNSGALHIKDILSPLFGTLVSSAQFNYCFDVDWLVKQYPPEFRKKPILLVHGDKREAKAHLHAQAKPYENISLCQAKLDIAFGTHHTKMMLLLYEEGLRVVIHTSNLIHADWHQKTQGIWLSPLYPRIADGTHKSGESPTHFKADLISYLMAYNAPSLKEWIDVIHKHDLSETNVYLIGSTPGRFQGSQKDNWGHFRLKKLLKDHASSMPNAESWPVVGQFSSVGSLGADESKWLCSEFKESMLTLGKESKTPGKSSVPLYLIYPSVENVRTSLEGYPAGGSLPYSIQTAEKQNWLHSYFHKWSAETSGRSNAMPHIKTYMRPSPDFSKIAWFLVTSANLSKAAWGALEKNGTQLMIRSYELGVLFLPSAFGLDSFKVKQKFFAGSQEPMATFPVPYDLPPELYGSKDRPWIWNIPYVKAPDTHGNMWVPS
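Here, a 5' biotin and 3' phosphotyrosine-FITC DNA oligonucleotide reports Tdp1 activity: intact substrate bridges AlphaScreen beads, while cleavage leaves a 3' phosphate and drops signal. All incubations at room temperature.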
TGFb inhibitor: blocks TGF-b signaling | Potency, µM (top dose mostly 46.1 µM), without a hit: at the highest dose activity, negative = inhibition, hits mostly inhibitors | AID 588855 | hit rate 1.2% among 410,000 | HepG2 CAGA-GFP TGF-b/SMAD3 reporter, GFP fluorescence, 18 h; TGF-beta stimulated, 500 pg/mL final; note: potency is the fitted concentration of half-maximal effect; % is set by controls: 0 for no effect and ±100 for the full control effect; nearly all actives have a fitted effect of over 65% in size
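Read-out: total well GFP (ex488/em500-530) summed from mean per-cell fluorescence. Cells: HEPG2 CAGA-GFP, 1% FBS DMEM, 18 h at 37 degrees C with 500 pg/mL final TGF-beta. Unstimulated wells served as the full-inhibition control; stimulated DMSO wells = 0%.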
HepG2 tox: kills HepG2 cells in TGF-b inhibitor counter-screen; HepG2 CAGA-GFP viability, ATP luminescence, 18 h; Potency, µM (titrated, usually from 46.1 µM), for the others: top-dose activity change, negative = cytotoxicity, usual class: cytotoxic; hit rate 0.76% among 410,000; note: potency is the fitted concentration of half-maximal effect
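HepG2 CAGA-GFP cells (1000/well, DMEM with 1% FBS) received compound, then TGF-beta at 500 pg/mL final, and were incubated 18 hours at 37 degrees C. Viability was read by CellTiter-Glo luminescence. Media-only wells were set as complete cell-killing and DMSO as no toxicity.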
DT40 TDP1 no CPT: qHTS for Inhibitors of human tyrosyl-DNA phosphodiesterase 1 (TDP1): qHTS in cells in absence of CPT; DT40 Tdp1-/- hTDP1 cells, no CPT, ATP luminescence, 48 h; Potency, µM (doses to about 46.2 µM), without a hit: at the highest dose activity change, negative = growth inhibition, hits mostly inhibitors; hit rate 15% among 420,000; note: potency is the fitted concentration of half-maximal effect; % is set by controls: 0 for no effect and ±100 for the full control effect; nearly all actives have a fitted effect of over 55% in size
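Growth of hTDP1-complemented DT40 Tdp1-knockout cells is measured by ATP luminescence after at least 48 hr compound exposure at 37 °C, with DMSO substituting for the 20 nM CPT used in the parallel screen.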
IL-1B inflam inh: inhibitors of inflammasome signaling (IL-1 beta secretion). THP-1 LPS/ATP IL-1B secretion, AlphaLISA, 16 h; hits give low values. activity change, % at 57.5 µM. AID 743279. hit rate 4.7% among 360,000; in the data active = activity change below about -50%; inconclusive = mostly about -30% to -49%; note: % is set by controls: 0 for no effect and ±100 for the full control effect
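THP-1 cells pretreated 1 hr with compounds (up to 57.5 uM final), then stimulated with LPS (250 ng/mL final) plus ATP (1.25 mM final); secreted IL-1B measured by AlphaLISA after 16 hr, decreased signal indicating inhibition.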
TDP1 cell CPT: DT40-hTDP1 cell growth loss with CPT. AID 686979. hit rate 12% among 420,000. Potency, µM (titrated, usually from 46.2 µM), for inactives: at the top dose activity change, negative = growth inhibition, hits mostly inhibitors. chicken DT40 Tdp1-/-;hTDP1 cells + 20 nM CPT, ATP luminescence, 48 h; note: potency is the fitted concentration of half-maximal effect; % is set by controls: 0 for no effect and ±100 for the full control effect; nearly all actives have a fitted effect of over 55% in size
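Chicken DT40 Tdp1-/- cells complemented with human TDP1, 400 cells/well, exposed to compounds plus 20 nM camptothecin for at least 48 h at 37 C; viability read as ATP content by CellTiter-Glo luminescence.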
Starred values were filed as active, the others as inactive; i = inactive; ? = inconclusive; . = not tested or not shown; ! = not confirmed by another sample; [ ] = remark or other dose. Unless noted, calls come from the whole dose curve; as a rule, active = well fitted curve in the direction sought with a large enough effect; inconclusive = small, poorly fitted or top-dose-only effect, or another doubt; inactive = no such curve, though single readings can be large; an effect the other way counts as inactive or inconclusive.

SMILES	TDP1 block	TGFb inhibitor	HepG2 tox	DT40 TDP1 no CPT	IL-1B inflam inh	TDP1 cell CPT
CCCN(CCC)c1nc2ccccc2nc1C(C#N)C(=O)OCCOC (centres undefined)	1%	22%	-1%	23µM*	-62*	?
COC(=O)Nc1ccc(OCc2ccccc2)cc1	0%	4%	-7%	-13%	-3	-27%
COC(=O)c1ccccc1OCc1cc(=O)oc2ccc(C)cc12	.	8%	-4%	-10%	25	-8%
CCCSc1nc(SCC(=O)NCc2ccccc2)c2c3c(sc2n1)COC(C)(CC)C3 (centres undefined)	0%	-5%	-21%	?	30	?
CC[n+]1ccnc2ccccc21	.	3.2µM*	3.5µM*	2.8µM*	.	2.2µM*
C=CCC[C@H](Cc1ccc(F)cc1)C(=O)OC[C@H](Cc1c[nH]c2ccccc12)NC(=O)[C@H](CC=C)CC(=O)N[C@H](CO)Cc1ccccc1	2%	-19%	-7%	?	-8	?
Cc1cc(C=O)cc(C)c1[N+](=O)[O-]	.	-17%	-4%	?	.	?
CCCCn1c(=NC(=O)c2ccco2)c(C(=O)OCC)cc2c(=O)n3ccccc3nc21	9%	5%	3%	23µM*	-5	?
C=Cc1ccc(Cn2c(C)c(C(=O)NCc3ccc4c(c3)OCO4)sc2=O)cc1	.	-21%	-23%	?	?	?
Cc1ccc(NC(=O)C2(NC(=O)c3ccccn3)CCCCC2)cc1Br	-3%	0%	-8%	?	-10	21µM*
CN(C)c1ccc(/C=N\Nc2ccccn2)cc1	.	-34%	-5%	23µM*	-11	21µM*
COc1ccc(NC(=O)c2c(C)oc3ccc(O)c(CN4CCCCCC4)c23)cc1	4%	-25%	-40%	23µM*	.	21µM*
CC(c1ccco1)N(C(=O)c1ccccc1NS(=O)(=O)c1ccc(Cl)c([N+](=O)[O-])c1)c1ccccn1 (centres undefined)	8%	-11%	-54%	?	-86*	?
O=C(N/N=C/c1cccc([N+](=O)[O-])c1)c1ccc(COc2ccccc2-c2ccccc2)cc1	3%	-8%	3%	23µM*	i	21µM*
O=C1CC(c2ccccc2)Sc2ccccc2N1 (centres undefined)	3%	4%	-24%	10µM*	0	13µM*
CCC(C)NCCOCCOc1ccc(C)cc1OC (centres undefined)	-8%	9%	3%	?	18	-1%
O=C(CSc1nnc(-c2ccccn2)n1Cc1ccco1)c1ccccc1	3%	-9%	-9%	?	-8	?
CCCc1ccc(C(=O)NNc2cc(Cl)ccc2Cl)cc1	0%	-2%	-25%	23µM*	?	?
COc1ccc(C(=O)NCC(=O)N2CC=C(c3ccccc3)CC2)cc1OC	-3%[56.1 µM]	-16%	-20%	26µM*	7	?
C/C(=N\O)C(=O)C(CN1CCCCC1)CN1CCCCC1	9%	-9%	-15%	2.6µM*	-30	2.9µM*
CCOc1cc(NC(=O)c2cccs2)c(OCC)cc1NC(=O)c1ccccn1	-8%	?	-6%	?	0	?
Cc1cc(C)cc(OCC(=O)NC(Cc2c[nH]c3ccccc23)C(=O)O)c1 (centres undefined)	.	1%	6%	0%	.	-22%
CC12c3ccccc3C(c3ccccc31)C1C(=O)N(Cc3cccnc3)C(=O)[C@H]12 (some centres undefined)	0%	-3%	-25%	?	-10	18µM*
COCCNC(=O)c1cccc(OC2CCN(Cc3ccc(C(=O)OC)cc3)CC2)c1	2%	-27%	-2%	-25%	-16	-11%
CCc1noc(C)c1C(=O)N(C)CC(=O)Nc1cccc(OC)c1	0%	-1%	-1%	3%	-7	-9%
SMILES	TDP1 block	TGFb inhibitor	HepG2 tox	DT40 TDP1 no CPT	IL-1B inflam inh	TDP1 cell CPT
Cc1[nH]c2ccccc2c1/C=N/Nc1ccccn1	5%	.	.	.	.	.
CC(NC(=O)c1ccccc1Br)c1nnc(SCC(=O)NC2=NCCS2)n1C (centres undefined)	.	20%	-5%	-12%	25	18%
COc1ccc(-c2ccc(C(=O)Nc3ccc(OC)nc3)c3occc23)c(C)c1	.	13%	-18%	15µM*	8	0.37µM*
C[C@H](O/N=C1/[C@H]2O[C@@H]2[C@@H](O)[C@H]2[C@H]1CCn1c(=O)n(-c3ccccc3)c(=O)n12)c1cn([C@H](CO)Cc2ccccc2)nn1	2%[21 µM]	.	.	.	.	.
Clc1ccc(C2=Nn3c(Cn4nnc5ccccc54)nnc3SC2)cc1	4%	17%	3%	-26%	-53*	-27%
CN1CCN(c2oc(/C=C/c3ccc(F)cc3)nc2C#N)CC1	2%	.	-10%	?	.	?
O=S1(=O)CCOC[C@H](CC2CCCCC2)N1Cc1ccccc1Br	.	13µM*	7.1µM*!	21µM*	-11	?
COc1ccc(-c2cn3nc(N4CCCC(C(=O)Nc5cccc(OC)c5)C4)sc3n2)cc1 (centres undefined)	3%	?	-5%	23µM*	.	21µM*
COc1ccc(OC)c(NC(=O)CCN2CCN(CCO)CC2)c1	4%	1%	-16%	1%	9	9%
N/C(=N\OC(=O)c1cccc(Cn2cc(C(F)(F)F)ccc2=O)c1)c1ccccc1	3%	?	-37%	-21%	0	-4%
Cc1ccc(NC(=O)CCCN2C(=O)COc3ccc(C)cc32)c(Cl)c1	-3%	.	-34%	7.3µM*	.	?
CCOc1ccc(C(O)(CCC(C)C)C(CN2CCOCC2)c2ccccc2)cc1 (centres undefined)	.	?	-31%	21µM*	-60*	?
COc1ccc(/C=N/NS(=O)(=O)c2ccccc2)cc1OS(=O)(=O)c1ccc(C)cc1	8%	-21%	1%	18µM*	21	?
Cc1ccc(S(=O)(=O)N(CC(=O)Nc2cccc(C)c2C)C(=O)N2CCN(C)CC2)cc1	.	2%	32%	-7%	-10	-1%
NC(=O)c1ccccc1NC(=O)CCc1ccccc1	1%	-10%	-2%	?	-4	?
O=C(Oc1cc(=O)oc2c1c(=O)n1c3c(cccc23)CC1)c1ccc(F)cc1	7%	7%	0%	23µM*	.	-26%
CCc1nc2ccc(C(=O)N3CCN(c4ccccc4)CC3)cn2c1N(C)CCC(C)C	.	13µM*	-89%	21µM*	-10	?
Cc1ccc(C)c(CN2C(=O)c3ccccc3S(=O)(=O)c3ccc(C(=O)OCC4CCCO4)cc32)c1 (centres undefined)	8%	-21%	-3%	?	.	?
CCCCN(C(=O)CC1CCCC1)c1c(N)n(CCCC)c(=O)[nH]c1=O	1%	35%	15%	-19%	-7	-9%
